Measured values: the antibiotic and cytotoxicity screens of Wong et al. (2023)
Hit rate of the full screen: of about 39,000 compounds, about 500 (1.3%) were called active. The full list was thinned out, with actives kept by preference.

test system: S. aureus RN4220; assay: growth inhibition call (relative growth <= 0.2); conditions: 50 µM

Structure (SMILES) | growth inhibition call
O=C(C[C@H]1C=C[C@H](NC(=O)c2cccc(F)c2)[C@@H](CO)O1)NCCN1CCCC1 | inactive
CO[C@@H]1CN(C)C(=O)c2cc(NS(=O)(=O)c3ccccc3C)ccc2OC[C@@H](C)N(S(C)(=O)=O)C[C@H]1C | inactive
C[C@@H]1CN([C@H](C)CO)C(=O)c2cc(NC(=O)Nc3ccc(F)cc3)ccc2O[C@@H](C)CCCCO[C@H]1CN(C)Cc1ccccc1 | inactive
C[C@H]1CN([C@@H](C)CO)C(=O)c2cccc(NS(=O)(=O)c3ccc(F)cc3)c2O[C@H]1CN(C)Cc1ccc(Cl)c(Cl)c1 | inactive
Cn1cnc(CCNC(=O)C[C@@H]2CC[C@H]3[C@@H](COC[C@H](O)CN3C(=O)Nc3ccc(C(F)(F)F)cc3)O2)c1 | inactive
O=C(Nc1ccc(C(F)(F)F)cc1)Nc1cccc(Cl)c1 | inactive
COC1C(O)CC(=O)OC(C)CC=CC=CC(O)C(C)CC(CC=O)C1OC1OC(C)C(OC2CC(C)(O)C(OC(=O)CC(C)C)C(C)O2)C(N(C)C)C1O (stereo unspecified) [KITASAMYCINS [A1 shown]] | active
C[C@@H]1CCCCO[C@H](CN(C)C(=O)Nc2ccc(C(F)(F)F)cc2)[C@H](C)CN([C@H](C)CO)C(=O)c2cc(NS(=O)(=O)c3cn(C)cn3)ccc2O1 | inactive
Cc1ccc(S(=O)(=O)N(C)C[C@@H]2OCCCC[C@@H](C)Oc3ccc(NC(=O)Nc4cccc5ccccc45)cc3C(=O)N([C@@H](C)CO)C[C@@H]2C)cc1 | inactive
CCC1OC(=O)C(C)C(OC2CC(C)(OC)C(O)C(C)O2)C(C)C(OC2OC(C)CC(N(C)C)C2O)C(C)(O)CC(C)C(=O)C(C)C(O)C1(C)O (stereo unspecified) | active
OC1(c2ccc(Cl)c(C(F)(F)F)c2)CCN(CCCC(c2ccc(F)cc2)c2ccc(F)cc2)CC1 [listing 2 of 2 here] | active
CC(=O)N1[C@@H]2c3ccc(-c4ccccc4)c(=O)n3C[C@H]1[C@H](CO)[C@H]2C(=O)N1CCN(C)CC1 | inactive
Cc1noc(C)c1NC(=O)N(C)C[C@H]1Oc2ccc(NS(=O)(=O)c3c(C)noc3C)cc2CC(=O)N([C@H](C)CO)C[C@H]1C | inactive
C[C@H](CO)N1C[C@H](C)[C@H](CN(C)C(=O)Nc2ccc(F)cc2)OCc2ccccc2-c2ccccc2C1=O | inactive
O=C([C@H]1[C@H](CO)[C@H]2Cn3c(cccc3=O)[C@@H]1N2CC1CCCC1)N1CCOCC1 | inactive
Cc1ccc(S(=O)(=O)N(C)C[C@@H]2Oc3c(NC(=O)c4cnccn4)cccc3C(=O)N([C@@H](C)CO)C[C@H]2C)cc1 | inactive
CO[C@@H]1CC[C@@H]2[C@H]1OCCN2C(=O)N(C)C | inactive
COc1ccccc1CNC(=O)C[C@H]1CC[C@@H]2[C@H](COC[C@@H](O)CN2C(=O)Nc2ccc(Cl)cc2)O1 | active
NCc1nc(CCc2ccccc2)cs1 | inactive
COc1cc(C(C)=O)ccc1O | inactive
Cc1ccccc1[C@@H](c1ncccc1C)N(C)C(=O)C1CCN(CCOc2ccc(Cl)cc2Cl)CC1 | active

Structure (SMILES) | growth inhibition call
Cc1noc(C)c1NC(=O)Nc1ccc2c(c1)CC(=O)N([C@H](C)CO)C[C@H](C)[C@H](CN(C)S(=O)(=O)c1cccs1)O2 | inactive
C[C@H](CO)N1C[C@H](C)[C@H](CN(C)C(=O)Nc2ccccc2)OCCCC[C@H](C)Oc2ccc(NC(=O)Nc3ccc(F)cc3)cc2C1=O | inactive
CC(C)NC(=O)[C@@H](C)n1ncn2cccc2c1=O | inactive
CC1=C(C(=O)O)N2C(=O)[C@@H](NC(=O)[C@H](N)c3ccc(O)cc3)[C@H]2SC1 | active
O=C1NC2=C(C(=O)OC2)[C@H](c2ccccc2)N1 | inactive
CCC(=C/[C@H](C)C/C=C/C(C)=C/[C@@H](C)C(=O)[C@@H](C)[C@H](O)[C@@H](C)C/C(C)=C/C(=O)O)/C=C/[C@@H]1OC(=O)C=C[C@@H]1C | active
Cc1cccnc1[C@H](c1ccc(F)cc1)N(C)C(=O)C1CCN(CCOc2ccc(Cl)cc2Cl)CC1 | active
C[C@@H]1CN([C@H](C)CO)C(=O)c2cccc(NC(=O)Nc3ccc(C(F)(F)F)cc3)c2O[C@@H]1CN(C)CC1CCCCC1 | active
Cn1c(=O)c2c(nc(NCCO)n2C)n(C)c1=O | inactive
C[C@H]1CN([C@@H](C)CO)C(=O)c2cccc(NC(=O)Nc3ccc(C(F)(F)F)cc3)c2O[C@@H]1CN(C)C(=O)Nc1ccc(C(F)(F)F)cc1 | inactive
C[C@@H]1CN([C@@H](C)CO)S(=O)(=O)c2ccc(-c3cccc(C#N)c3)cc2O[C@H]1CN(C)C(=O)c1cccnc1 | inactive
O=C(CN1CCOCC1)N[C@H]1CC[C@H](CCNS(=O)(=O)c2ccccc2F)O[C@H]1CO | inactive
O=C(C[C@H]1CC[C@H]2[C@@H](COC[C@@H](O)CN2C(=O)Nc2cccc(F)c2)O1)NCCCN1CCOCC1 | inactive
COCCOC(=O)N1C(=O)[C@@]2(c3cc(C#CCNC(N)=O)ccc31)[C@H](c1ccccc1OCCO)N1[C@H](c3ccccc3)[C@H](c3ccccc3)OC(=O)[C@H]1[C@@H]2C(N)=O | inactive
CO[C@@H]1CN(C)C(=O)c2ccc(NS(C)(=O)=O)cc2OC[C@H](C)N(C(=O)C2CCCCC2)C[C@@H]1C | inactive
Cc1c2oc3c(C)ccc(C(=O)OC(C)C4NC(=O)C(C(C)C)N(C)C(=O)CN(C)C(=O)C5CCCN5C(=O)C(C(C)C)NC4=O)c3nc-2c(C(=O)OC(C)C2NC(=O)C(C(C)C)N(C)C(=O)CN(C)C(=O)C3CCCN3C(=O)C(C(C)C)NC2=O)c(N)c1=O (stereo unspecified) | active
CO[C@H]1CN(C)C(=O)c2ccc(NS(C)(=O)=O)cc2OC[C@H](C)N(C(=O)C2CCOCC2)C[C@H]1C | inactive
C[C@@H]1CN([C@@H](C)CO)C(=O)c2cc(NC(=O)Nc3cccc4ccccc34)ccc2O[C@@H]1CN(C)S(=O)(=O)c1ccc(F)cc1 | inactive
COc1cc(C(=O)N2CCN(CCN3C(=O)c4cccc5cccc(c45)C3=O)CC2)cc(OC)c1OC | inactive
Cc1ccc(-c2ccc3c(c2)O[C@H](CN(C)C(=O)NC(C)C)[C@@H](C)CN([C@@H](C)CO)S3(=O)=O)cc1 | inactive
O=C(C[C@@H]1CC[C@H]2[C@@H](COC[C@@H](O)CN2C(=O)Nc2ccc(Cl)c(Cl)c2)O1)NCc1ccc(Cl)c(Cl)c1 | inactive

Structure (SMILES) | growth inhibition call
CCCC1CC(C(=O)NC(C(C)Cl)C2OC(SC)C(O)C(O)C2O)N(C)C1.Cl (stereo unspecified) | active
OC1(c2ccc(Cl)c(C(F)(F)F)c2)CCN(CCCC(c2ccc(F)cc2)c2ccc(F)cc2)CC1 [listing 1 of 2 here] | inactive
COc1cccc2c1C(=O)c1c(O)c3c(c(O)c1C2=O)C[C@@](O)(C(C)=O)C[C@@H]3O[C@H]1C[C@H](N)[C@H](O)[C@H](C)O1 | active
COc1cc(Cc2cnc(N)nc2N)cc(OC)c1OC | active
Cn1c(=O)c2c(nc(SCSc3nc4c(c(=O)n(C)c(=O)n4C)n3C)n2C)n(C)c1=O | inactive
Cc1noc(C)c1NC(=O)Nc1ccc2c(c1)C(=O)N([C@@H](C)CO)C[C@H](C)[C@@H](CN(C)C(=O)Nc1ccc(C(F)(F)F)cc1)O2 | inactive
OC[C@H]1O[C@@H]2O[C@H]3[C@H](O)[C@@H](O)[C@@H](O[C@H]4[C@H](O)[C@@H](O)[C@@H](O[C@H]5[C@H](O)[C@@H](O)[C@@H](O[C@H]6[C@H](O)[C@@H](O)[C@@H](O[C@H]7[C@H](O)[C@@H](O)[C@@H](O[C@H]1[C@H](O)[C@H]2O)O[C@@H]7CO)O[C@@H]6CO)O[C@@H]5CO)O[C@@H]4CO)O[C@@H]3CO | inactive
C[C@@H]1CN([C@H](C)CO)C(=O)Cc2cc(NC(=O)Nc3ccc(C(F)(F)F)cc3)ccc2O[C@@H]1CN(C)Cc1ccc(-c2ccccc2)cc1 | inactive
COC(=O)c1c(C)c2c(c(C)c1O)OC(=O)c1c(C)c(Cl)c(O)c(Cl)c1O2 | active
C[C@@H]1CCCCO[C@@H](CN(C)Cc2ccc(C(=O)O)cc2)[C@@H](C)CN([C@H](C)CO)C(=O)c2cc(NS(=O)(=O)c3ccc(Cl)cc3)ccc2O1 | inactive
CC(C)NC(=O)N(C)C[C@H]1Oc2ccc(NC(=O)NC3CCCCC3)cc2CC(=O)N([C@H](C)CO)C[C@H]1C | inactive
CCS(=O)(=O)Nc1ccc2c(c1)C(=O)N(C)[C@H]1CC[C@@H](CC(=O)NCc3ccc(OC)cc3)O[C@@H]1CO2 | inactive
C[C@H](CO)N1C[C@H](C)[C@H](CN(C)Cc2ccc(C(=O)Nc3ccccc3N)cc2)Oc2c(NC(=O)Nc3cccc4ccccc34)cccc2C1=O | inactive
CC(C)(O/N=C(\C(=O)N[C@@H]1C(=O)N2C(C(=O)O)=C(C[n+]3ccccc3)CS[C@H]12)c1csc(N)n1)C(=O)O | inactive
COc1ccc(CN(C)C[C@@H]2Oc3ccc(NC(=O)Nc4ccc(C(F)(F)F)cc4)cc3C(=O)N([C@H](C)CO)C[C@@H]2C)cc1 | active
C[C@@H]1CN([C@@H](C)CO)C(=O)Cc2cc(NS(=O)(=O)c3cccs3)ccc2O[C@H]1CN(C)S(C)(=O)=O | inactive
CO[C@@H]1CN(C)C(=O)c2ccc(NC(=O)C3CCOCC3)cc2OC[C@@H](C)N(C(=O)Nc2ccc(C(F)(F)F)cc2)C[C@H]1C | active
C[C@H](CO)N1C[C@H](C)[C@@H](CN(C)S(=O)(=O)c2cn(C)cn2)OCCCC[C@H](C)Oc2ccc(NC(=O)Nc3ccc(C(F)(F)F)cc3)cc2C1=O | inactive
C[C@H](CO)N1C[C@H](C)[C@@H](CN(C)C(=O)Nc2ccc3c(c2)OCCO3)OCc2cn(nn2)CCCC1=O | inactive
